Results filed as inconclusive are left out. Where a call stands in place of a potency, no number is given. The source made the active and inactive calls. Calls come from the whole dose curve; as a rule, active = well fitted inhibition curve with a large enough effect; inconclusive = small, poorly fitted or top-dose-only effect; inactive = flat fitted curve, though single readings scatter.
target: Glutathione peroxidase 1 (Homo sapiens) (UniProt P07203); assay: Primary qHTS Assay for Inhibitors of Recombinant Selenoprotein Glutathione Peroxidase 1 (GPX1) (AID 1845191); conditions: recombinant GPX1, GR-coupled NADPH fluorescence, 15 min; series mostly up to 48.8 µM; note: nearly all actives have a fitted effect of over 65% in size
Method in brief: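 Recombinant GPX1 (10 nM final) was preincubated with compound for 30 min at room temperature, then reacted with 1 mM GSH, 0.5 mM CHP, 0.5 mM NADPH and 100 nM glutathione reductase; NADPH fluorescence (340/450 nm) was read at 0 and 15 min.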

Sequence of Glutathione peroxidase 1 (Homo sapiens) (P07203 whole entry, looked up): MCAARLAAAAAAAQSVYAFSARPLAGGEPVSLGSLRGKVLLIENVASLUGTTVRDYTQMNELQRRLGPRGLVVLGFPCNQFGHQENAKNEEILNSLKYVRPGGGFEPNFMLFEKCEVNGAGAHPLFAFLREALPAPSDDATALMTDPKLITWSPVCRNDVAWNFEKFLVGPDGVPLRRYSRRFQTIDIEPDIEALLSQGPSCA

SMILES | Potency
O=S1(=O)CCN(Cc2cc(NCC3CCOCC3)c3[nH]c(-c4ccccc4)cc3c2)CC1 | inactive
O=C(c1ccccc1)c1c(O)cc(O)cc1O[C@@H]1O[C@H](CO)[C@@H](O)[C@H](O)[C@H]1O | inactive
CC(C)C[C@H](CO)Nc1nc(S[C@@H](C)c2ccccc2)nc2nc(N)sc12 | inactive
O=C(c1ccc(Cl)cc1)N1CCN(c2ccnc3cc(Cl)ccc23)CC1 | inactive
Cc1c[nH]c2ncnc(N3CCC(CN)(C(=O)Nc4cccc(OC(=O)N(C)C)c4)CC3)c12 | inactive
C=CC(=O)Nc1cccc(Nc2nc(Nc3ccc(OCCOC)cc3)ncc2F)c1 | inactive
Cc1c(OCc2cccc(-c3ccc(C(=O)O)cc3)c2)cc2c(c1C)C(=O)C(C1CCCC1)C2 (stereo not given) | inactive
COc1c(CCC(=O)O)cccc1O[C@@H]1O[C@H](CO)[C@@H](O)[C@H](O)[C@H]1O | inactive
C[C@]12CC[C@@H]3c4ccc(O)c(O)c4CC[C@H]3[C@@H]1CCC2=O | inactive
CCOC(=O)N1CCC(CN(Cc2ccc(Cl)cc2)Cc2ccc([N+](=O)[O-])s2)C1 (stereo not given) | inactive
C=C1C(OC2OC(CO)C(O)C(O)C2O)CC2C(C)(C)C(O)CCC2(C)C1CC/C(C)=C\COC(=O)CC(=O)O (stereo not given) | inactive
Fc1ccc2c(CCNCc3cccc(OCC(F)(F)C(F)F)c3)c[nH]c2c1 | inactive
Cc1[nH]c(/C=C2\C(=O)Nc3ccc(S(=O)(=O)N(C)c4cccc(Cl)c4)cc32)c(C)c1C(=O)N1CCN(C)CC1 | inactive
CCn1c2ccccc2c2cc(Nc3ccnc(NCCCN4CCOCC4)n3)ccc21 | inactive
COc1ccc(CCN(C)CCCOc2nsc(-c3ccccc3)n2)cc1OC | inactive
COc1cc2c(Nc3cc(F)c(Cl)c(Cl)c3)ncnc2cc1OCC1CCCN(C)CCC1 | inactive
CC1(C)CC[C@]2(C(=O)O[C@@H]3O[C@H](CO)[C@@H](O)[C@H](O)[C@H]3O)CC[C@]3(C)C(=CCC4[C@@]5(C)CC[C@H](O[C@@H]6O[C@H](C(=O)O)[C@H](O)[C@H](O)[C@H]6O)C(C)(C)C5CC[C@]43C)[C@@H]2C1 (stereo not given in full) | inactive
CC(C)(C[C@@](O)(Cc1cc2ccncc2[nH]1)C(F)(F)F)c1cc(F)ccc1O | inactive

SMILES | Potency
CC[C@H]1CN(c2nc(N)c(C(N)=O)nc2Cl)CCN1C1CCN(Cc2ccc(Cl)cc2)CC1 | inactive
CN1CCN(Cc2ccc(NC(=O)Cc3ccc(Oc4cc(NC(=O)C5CC5)ncn4)cc3)cc2C(F)(F)F)CC1 | inactive
COc1ccc(CCc2nc3c(C)c(-c4c(C)noc4C)c(C)cc3n2CCN2CCOCC2)cc1 | inactive
Cc1nnc(C[C@@H]2C=C(c3ccc(Cl)cc3)c3ccccc3-n3c(C)nnc32)o1 | inactive
CC(=O)OC/C(=C/C(=O)O)CC[C@@H]1C(C=O)=CC[C@@H]2C(C)(C)CCC[C@@]12C | inactive
CN(C)CC1CCn2c(c(C3=C(c4cn(C)c5ccccc45)C(=O)NC3=O)c3ccccc32)C1 (stereo not given) | inactive
Nc1ncnc2c1c(-c1ccc(Oc3ccccc3)cc1)nn2[C@@H]1CCCNC1 | inactive
CC(=O)[C@H]1CC[C@H]2[C@@H]3CC=C4C[C@@H](OS(=O)(=O)O)CC[C@]4(C)[C@H]3CC[C@]12C | inactive
Cc1cc(NC(=O)c2cccc(NC(=O)/C=C/CN(C)C)c2)ccc1Nc1nccc(-c2cccnc2)n1 | inactive
COc1ccc(NC(=O)c2ccc(-c3ccc(C(=N)N)cc3C)cc2)cc1N1CCN(C)CC1 | inactive
COC(=O)CC1OC(C)C2=C(O)c3c(O)cccc3C(=O)C23OC13 (stereo not given) | inactive
Cc1nc(C#Cc2ccnc(Cl)c2)c(C)n1-c1ccc(F)cc1 | inactive
CCCc1cc2c(N3CCN(C4=NCC(C)(C)S4)CC3)ncnc2s1 | inactive
CCNC(=O)C#Cc1ccc2c(C(=Nc3ccc(CN(C)C)cc3)c3ccccc3)c(O)[nH]c2c1 | inactive
COc1cccc(-c2cn(-c3ccc(CCN4CCC(O)CC4)cc3)c3ncnc(N)c23)c1 | inactive
Nc1nc(NC2CC2)cc(-c2cccc(Cl)c2Cl)n1 | inactive
O=C(Nc1ccc(C(F)(F)F)cn1)N1CCN(c2ncccc2C(F)(F)F)CC1 | inactive

— PubChem BioAssay (NCATS)
